This note sets out measurements from ChEMBL document CHEMBL4513216, “Probing the Open Global Health Chemical Diversity Library for Multistage-Active Starting Points for Next-Generation Antimalarials” (ACS Infect Dis, 2020).

Screen size: about 68,000 compounds; about 2,700 (4%) showed an effect of 50% or more. The sample holds strong results, similar compounds and a random draw of the others, so the mix is not that of the screen.

For the assay, the system named is Plasmodium berghei. As to the kind of experiment: Screen against P. berghei liver stage (PbLuc), transformed with Luciferase, at 2uM. Format: functional, HepG2. The following applies: tested at 2 uM.
`CN(C)CCOC1CC2(CCN(c3cnccn3)CC2)c2ccccc21` (stereo unspecified): the INHIBITION was 20.21%.
Next, `Cn1cnc(S(=O)(=O)Nc2cc(C(N)=O)ccc2Cl)c1`: -53.5%.
Next, `CCN(C(=O)CCn1cccn1)C1CC1`: 72.05%.
Next, `Fc1ccc(CN2CCCn3cnc(COCC4CC4)c3C2)cc1`: 25.48%; `CC(C(=O)NCc1ccnc(N2CCCC2)c1)n1cccn1` (stereo unspecified): 17.12%; `CCN(C)c1cc(CNC(=O)CNC(=O)CC2CCCCC2)ccn1`: -15.05%.
For `COCCO[C@@H]1C[C@H]2CN(C(=O)c3cnccn3)CCN2C1`, the INHIBITION is given as -1.27%.
Next, `CCN(CC)Cc1cc(C(=O)N2CCC3(CC2)NCCNC3=O)c(C)o1`: 64.71%; `CC(C)N(CCO)C(=O)C1CCC(=O)N(CCc2cccc(F)c2)C1` (stereo unspecified): 66.74%; `CN(C)Cc1nc2c(o1)CN(S(=O)(=O)c1cccs1)C2`: -0.45%.
For the compound `CCc1ccc(O)c(C(=O)N2CCN(CC(=O)N(CC)CC)CC2)c1`, the INHIBITION was -19.78%.
The value for `CC(C)Oc1cccc(CNC(=O)N2CCC(N3CC=CC3)C2)c1` (stereo unspecified) was -21.25%; that for `Cn1nc(C(=O)N2CCOCC2)cc1C(=O)Nc1ccc(Cl)cc1Cl` was 61.02%; that for `C[C@H](C(=O)N1Cc2ccccc2CC2(CCCN2C)C1)c1ccccc1` (stereo partly specified) was 29.56%.
Next, `CN(CCN1CCCCCC1)C(=O)c1c(O)cccc1O`: -46.57%; `Cc1noc(CN(C)CC(c2cccs2)N2CCOCC2)n1` (stereo unspecified): 28.88%; `COCCc1noc(CN2CCCCC2Cn2cc(C)cn2)n1` (stereo unspecified): 3.3%.
As for `O=C(c1cc(C2CC2)[nH]n1)N1CCN(Cc2ccsc2)CC1`, the INHIBITION is 44.43%.
Next, `CCn1cnnc1CNC(=O)N(C)Cc1ccc2c(c1)OCCO2`: -16.42%.
Next, `CN1C(=O)CC(c2cnn(C)c2)C12CCN(C(=O)c1ccnnc1)CC2` (stereo unspecified): -26.73%; `CC(C)c1nc(CNc2ccc(CCO)cc2)cs1`: 2.76%.
Next, `CCCOC(=O)C(C)Sc1nnnn1C1CCOCC1` (stereo unspecified): 71.4%; `COc1cc(C)nc(N2CCN(C(=O)CN(C)C(C)C)CC2)n1`: 10.22%; `Cc1nc2c(C)cccc2cc1C(=O)N1CCC2(CCNCC2)CC1`: -10.67%.
In the case of `O=C(NC1CCC(O)CC1)c1cnc2c(cnn2C2CCCC2)c1` (stereo unspecified), the INHIBITION was 38.49%.
The value for `NC(=O)C(NC1CCN(CC2CCCCC2)CC1)c1ccc(F)cc1` (stereo unspecified) was 65.76%; that for `Fc1ccc(F)c(CN2CCC(c3cc4ncccc4cn3)CC2)c1` was -20.28%.
The value for `COCC1CC2(CCN(c3cc(OC)ncn3)CC2)CN1C(C)C` (stereo unspecified) was -0.45%; that for `O=C(O)c1c(-c2ccoc2)ncc2c1CCN(C1CCOC1)C2` (stereo unspecified) was 55.52%; that for `CNc1nc(C(=O)N2CCN(c3cc(C)nc(C)c3)CC2)cs1` was 7.64%.
Next, `Cc1nn(CC(=O)NCCc2ccncc2)c(=O)n1Cc1ccccc1`: 53.98%; `Cc1noc(C)c1NC(=O)NC1CCN(C(=O)OC(C)(C)C)CC1`: 11.92%.
On to `CC(C)c1cc(C(=O)NCC(O)C2CCOCC2)nn1C(C)(C)C` (stereo unspecified), for which the INHIBITION is -31.6%.
The value for `O=C1CC2(CCN(Cc3cccnc3)C2)CN1c1cccc(F)c1` (stereo unspecified) was 38.49%.
The value for `CC(c1cccc(O)c1)N(C)S(=O)(=O)c1cccnc1` (stereo unspecified) was -18.09%; that for `Cc1ccc(CCNC(=O)Cn2nc(C)n(Cc3ccccc3)c2=O)s1` was -8.8%; that for `COCCN1C(=O)C[C@H]2[C@H]1CCN2Cc1ccccc1` was -34.48%.
The value for `COc1ncc(NCc2ccc(F)cc2)cc1C(N)=O` was 17.18%; that for `CC(C)SCC(=O)NCc1cc2n(n1)CCCN(C1CCCCC1)C2` was 50.02%; that for `CCc1nccn1C1CCCN(C(=O)Cc2ccc(OC)c(F)c2)C1` (stereo unspecified) was 29.71%.
With `CN(C)c1cc(CNC(=O)c2ccccc2S(C)(=O)=O)ccn1`, the INHIBITION is listed as -33.95%.
Take `CCc1nc(CNCC2(C(N)=O)CCOCC2)cs1`: the INHIBITION is on record as 33.9%.
The value for `COc1ccc2c(c1)c(C(=O)Nc1nnn[nH]1)cn2C(C)C` was -2.44%; that for `Cc1ccccc1CC(C)NC(=O)Nc1cnn(CC(N)=O)c1` (stereo unspecified) was 81.1%.
Take `CCN(CC)Cc1cc(C(=O)N2CCC3(CCN(C)CC3)C2)c(C)o1`: the INHIBITION is -14.17%.
The value for `Cc1cnn(CC2CCCN2C(=O)c2ccc3[nH]c(=O)[nH]c3c2)c1` (stereo unspecified) was -73.25%; that for `CSc1nc2ncc3c(=O)n(C)ccc3n2n1` was 19.49%; that for `CCCS(=O)(=O)N(C)C(=O)CCc1ccsc1` was 8.59%.
For `c1cc(-c2nnn3c2COC(CNCc2nccs2)C3)ccn1` (stereo unspecified), the INHIBITION stood at 16.87%.
On to `CC(C)C(=O)N1CCCC12CCCN(C(=O)c1ccno1)C2` (stereo unspecified), for which the INHIBITION was 8.34%.
Next, `CC(=O)NC1CCCN(Cc2ccc(OCc3ccccn3)cc2)C1` (stereo unspecified): 57.92%.
Next, `Cc1cnn(CC2CCCN2C(=O)c2ccc3[nH]nnc3c2)c1` (stereo unspecified): 53.72%; `COc1ccccc1OCCC(=O)NCc1ncc(C)c(OC)c1C`: 40.51%; `CCn1c(NCc2cccnc2)nc2c(C)nn(C)c2c1=O`: 24.79%.
The value for `COc1ccc2cc(C(=O)N3CCCC(n4ccnc4C)C3)[nH]c2c1` (stereo unspecified) was -47.33%; that for `CC1CN(C)c2ccccc2CN1C(=O)c1cc(C#N)cn1C` (stereo unspecified) was 3.49%.
Regarding `O=C([C@@H]1COC[C@H]2CN(c3ccncn3)C[C@H]21)N1CCCCO1`, the INHIBITION is recorded as 40.64%.
Next, `O=C(c1ncccn1)N1CCC2(CC1)COC(COc1ccccn1)C2` (stereo unspecified): 17.35%; `CC(C)(C)CC(=O)NCC(=O)Nc1ccn(Cc2ccccc2)n1`: 43.87%; `Cc1cc(CN(C)C(=O)CN2CCCCCC2=O)no1`: 33.35%.
The value for `CNC(=O)COC1COC2(CCN(c3ccc(C#N)cc3)CC2)C1` (stereo unspecified) was 14.97%; that for `Cn1ncnc1CNc1ccc2c(c1)N(C(=O)OC(C)(C)C)CCC2` was 33.49%; that for `CCc1nc(C2CCCN2C(=O)c2ccc(N(C)C)nn2)no1` (stereo unspecified) was 5.91%.
Consider `Cc1ccc(NC(=O)CS(=O)(=O)NC2CCC(C)CC2)nc1` (stereo unspecified), for which the INHIBITION is reported as 59.03%.
The value for `CN(C)c1ncccc1NC(=O)COC1CCCC1` was 35.13%; that for `CC(CN1CCCC1=O)NC(=O)c1ccc(C(F)(F)F)[nH]c1=O` (stereo unspecified) was -85.12%; that for `CCOc1cc(C(=O)N2CCCC(c3noc(C)n3)C2)ccn1` (stereo unspecified) was -29.94%.
With `CCCOCCN1CCC2(CC1)CC(=O)N(Cc1cc(F)cc(F)c1)C2`, the INHIBITION stood at 7.13%.
The value for `CN(C)c1nccc(C2CN(c3ccccc3)CCO2)n1` (stereo unspecified) was -39.97%; that for `CN(Cc1ncc[nH]1)CC(c1cccs1)N1CCOCC1` (stereo unspecified) was 62.46%.
Next, `Cc1noc(CC2CCN(C(=O)C(c3ccccc3C)N(C)C)CC2)n1` (stereo unspecified): 37%; `COC(=O)CC1CSCCN1C(=O)CCc1c(C)nn(C)c1C` (stereo unspecified): 26.7%.
The value for `NC(=O)CCNC(=O)C1(N2CCCCC2)Cc2ccccc2C1` was 14.19%; that for `Cc1cc(NC(=O)C(C)N2CCN(c3nc(C)ns3)CC2)on1` (stereo unspecified) was 22.29%; that for `CC(=O)N(Cc1ncc(C)o1)C1CCN(Cc2cc(C)on2)C1` (stereo unspecified) was 1.04%.
On to `O=C1NCCN1C1CCN(CC(O)c2ccccc2F)CC1` (stereo unspecified), for which the INHIBITION was -54.48%.
Next, `COC1CCN(C(=O)CC2CCCC2)CC(=O)N(C)c2ccccc21` (stereo unspecified): 8.41%; `CCNC(=O)c1cn(C(C)(C)C)c2ncccc12`: 40.4%; `CS(=O)(=O)CCN1CCCC1c1noc(C2CC2)n1` (stereo unspecified): 21.83%.
Next, `Cc1cnccc1CN1Cc2ccccc2OC2(CCC(CO)CC2)C1` (stereo unspecified): 19.76%.
The value for `CC(C(=O)NCc1ccnc(N2CCN(C)CC2)c1)n1cccn1` (stereo unspecified) was 53.12%; that for `NS(=O)(=O)CCN1CCOC(c2ccsc2)C1` (stereo unspecified) was -10.36%; that for `CN(Cc1c(F)cccc1Cl)C(=O)Nc1cnn(CC(N)=O)c1` was 11.07%.
Consider `Cc1ccc(NC(=O)C2CSCN2C(=O)c2cnccn2)c(C)c1` (stereo unspecified), for which the INHIBITION was found to be 51.21%.
The value for `CSCCCN1CCCC1c1noc(C)n1` (stereo unspecified) was -8.84%; that for `Cc1ccc(C)c(OCc2cc(C(=O)N(C)Cc3nonc3C)no2)c1` was 50.86%; that for `CSc1nc2ncc3c(=O)n(CCN4CCCCC4)ccc3n2n1` was 8.9%.
Next, `NCC1(c2cccc(C(F)(F)F)c2)CCCC1`: 23.45%; `CSCCCNC(=O)Nc1cccc(-c2nccn2C)c1`: 11.78%.
Regarding `COCc1c(C(=O)N2CCCC(C(=O)c3ccccc3)C2)noc1C` (stereo unspecified), the INHIBITION was 10.1%.
For `CCN(CC)C(=O)C1CCC(=O)N(CCc2cccc(F)c2)C1` (stereo unspecified), the INHIBITION is 17.48%.
The value for `N#Cc1ccnc(N2CCC(c3nccn3Cc3cscn3)CC2)c1` was 45.58%.
Next, `CNC(=O)C1(C)CN(c2nnc(C)c3ccccc23)CCO1` (stereo unspecified): 31.39%.
The value for `CCn1cc(-c2cc(C(F)F)n3nc(CCC(=O)O)nc3n2)cn1` was 61.61%; that for `CN1CCC2(CC1)CN(C)C(=O)C[C@@H]2C(F)(F)F` was 6.22%; that for `CCc1ccccc1C(=O)NS(=O)(=O)CCCC#N` was -32.8%.
As for `O=C(COc1cc(Cl)cc(Cl)c1)NCc1nncn1C1CC1`, the INHIBITION came out at -13.8%.
Next, `COc1cccc(CCNCc2c(C)nn(C)c2N(C)C)c1`: 67.59%; `CC(C1CC1)N(CC(=O)NC(=O)NC1CC1)C1CC1` (stereo unspecified): 31.39%.
As for `COCCC(=O)N1CCCC1c1nccc(C)n1` (stereo unspecified), the INHIBITION is reported as -17.21%.
The value for `O=C(NCc1cncc2c1CCN(CC1CCOC1)C2)c1ccco1` (stereo unspecified) was 7.33%; that for `CCN(C(C)c1cccc(O)c1)S(=O)(=O)c1cccnc1` (stereo unspecified) was 52.83%.
Next, `CC(O)CNc1ccc(C#N)cc1C(F)(F)F` (stereo unspecified): 25.48%; `CNC(=O)NCC(=O)N1CCCC1Cc1cccc(F)c1` (stereo unspecified): 41.21%.
As for `CC(C)NCC1(COc2ccccc2)C[C@@H](O)[C@@H](O)C1` (stereo partly specified), the INHIBITION is 71.58%.
The value for `Nc1ccc(C(=O)N2CCCC(C(=O)CCc3ccccc3)C2)cn1` (stereo unspecified) was -62.48%.
